Screens as filed in PubChem.
NIH3T3 tox = NIH 3T3 cell cytotoxicity. Potency, µM (doses to about 96.7 µM), for inactives: top-dose activity change, negative = cytotoxicity, actives largely listed as inhibitors. AID 1345082. actives 4.3% (n = 94,000). NIH 3T3 viability, CellTiter-Glo ATP luminescence, 48-72 h; also: nearly all actives have a fitted effect of over 55% in size
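First NIH 3T3 cells are plated at 400 cells/well; next compound is pinned in; then plates incubate 48 or 72 hr at 37 °C; finally CellTiter-Glo is added and luminescence read after 10 min.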
NPR1 antag = human Npr1 receptor antagonism. P16066. Potency, µM (doses to about 46.3 µM), for the others: at the top dose activity change, negative = inhibition, usual class: inhibitors. actives 1.6% (n = 76,000). HEK293 hNpr1 GloSensor cGMP, ANP-stimulated luminescence; calls by dose curve; also: nearly all actives have a fitted effect of over 60% in size
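HEK293 cells stably expressing human Npr1 and cGMP GloSensor pGS-40F, loaded 2 h with 2% GloSensor reagent, given compound 30 min at room temperature. Luminescence read before and 20 min after 0.1 nM hNppA.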
HEK cytotox = cytotoxic compounds in HEK 293 cells; Potency, µM (titrated, usually from 115 µM), for inactives: at the highest dose activity change, negative = cytotoxicity, actives largely listed as inhibitors; actives 6.6% (n = 94,000); AID 1345083; HEK 293 viability, ATP luminescence (CellTiter-Glo), 48-72 h; also: nearly all actives have a fitted effect of over 60% in size
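HEK 293 cells at 250 cells/well were exposed to compounds by pintool transfer for 48 or 72 hr at 37 degree Celsius, 5% CO2. Viability was read as ATP-coupled luminescence with CellTiter-Glo after 10 min at room temperature.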
Luciferase inh = blocks purified firefly luciferase enzyme activity; AID 1347043; Potency, µM (series often up to 115 µM), usual class: inhibitors; purified P. pyralis luciferase, luminescence, biochemical; actives 2.5% (n = 76,000); P08659; also: nearly all actives have a fitted effect of over 65% in size
Target sequence (P08659 whole entry, looked up): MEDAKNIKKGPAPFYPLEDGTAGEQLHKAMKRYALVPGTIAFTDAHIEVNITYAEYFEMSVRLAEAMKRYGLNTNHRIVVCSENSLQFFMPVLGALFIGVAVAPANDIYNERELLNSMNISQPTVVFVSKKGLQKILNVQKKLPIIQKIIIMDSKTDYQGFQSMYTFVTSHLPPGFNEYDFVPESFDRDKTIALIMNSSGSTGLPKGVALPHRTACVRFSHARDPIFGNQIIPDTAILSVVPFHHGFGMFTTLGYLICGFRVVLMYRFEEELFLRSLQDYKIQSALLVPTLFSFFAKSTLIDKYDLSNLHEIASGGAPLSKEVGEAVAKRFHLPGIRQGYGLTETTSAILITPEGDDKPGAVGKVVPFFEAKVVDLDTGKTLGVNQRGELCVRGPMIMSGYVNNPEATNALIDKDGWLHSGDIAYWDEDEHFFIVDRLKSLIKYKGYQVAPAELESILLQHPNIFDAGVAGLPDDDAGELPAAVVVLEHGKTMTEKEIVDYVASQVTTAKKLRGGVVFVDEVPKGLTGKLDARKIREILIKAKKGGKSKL
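Biochemical qHTS: compound (6-point titration) added to 10uM D-luciferin plus 10uM ATP in Tris acetate pH 7.5 buffer with Mg, Tween-20 and BSA, then purified enzyme at 10nM; light output imaged.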
An asterisk follows results filed as active; [ ] = remark or other dose. Only some compounds are listed: those with a hit (about 11% of all), similar ones and a draw of the others. Unless noted, calls follow the shape of the dose curve; as a rule, active = well fitted curve in the direction sought with a large enough effect; inconclusive = small, poorly fitted or top-dose-only effect, or another doubt; inactive = no such curve, though single readings can be large; an effect the other way counts as inactive or inconclusive. % is scaled to controls: 0 for no effect and ±100 for the full control effect; potency is read from the fitted curve at half-maximal effect.

`Cc1ccccc1-c1nccn2c(C3CN(C(=O)c4cc5ccccc5[nH]4)C3)ncc12` gave NIH3T3 tox 79.4µM*, NPR1 antag -27.8%[70.6 µM], HEK cytotox 89.1µM* and Luciferase inh inconclusive.
For CCCC(C)C(=O)N1CCn2nc(C(=O)Nc3ccccc3)cc2C1 (stereo unspecified) the results were NIH3T3 tox -17.9%, NPR1 antag -22.7%, HEK cytotox 35.5µM* and Luciferase inh inactive.
O=C1N(C2CCCCC2)C[C@H]2CN(S(=O)(=O)c3ccc(F)cc3)CCN12 was read as NIH3T3 tox 35.5µM*, NPR1 antag -1.8%[70.6 µM], HEK cytotox inconclusive and Luciferase inh inactive.
O=C1Nc2ccccc2CC12CN(CC1CCCC1)C2 was read as NIH3T3 tox -3.4%[138 µM] and HEK cytotox -17.3%[172 µM].
For N[C@H]1CCN2C(=O)c3cc(-c4ccc(Cl)cc4)ccc3NC(=O)[C@@H]2C1 the results were NIH3T3 tox 31.6µM*, NPR1 antag 0.1%[70.6 µM], HEK cytotox 39.8µM* and Luciferase inh inactive.
`CCn1nccc1C(=O)N1CC(c2nc(CCOc3cccc(C)c3)no2)C1` gave NIH3T3 tox -26.6%, NPR1 antag -9.2%, HEK cytotox inconclusive and Luciferase inh inactive.
`COc1ccc(Cn2c3c(c(=O)n2Cc2ccccc2)CCN(C(=O)c2ccnn2C)C3)cc1` gave NIH3T3 tox 35.5µM*, NPR1 antag -1.4%, HEK cytotox 3.2% and Luciferase inh inactive.
Screening C[S+](=O)([O-])N1CCC(C(=O)N2CCC(N3CCCC3=O)CC2)CC1 returned NIH3T3 tox -15.7%[138 µM] and HEK cytotox 2.8%[172 µM].
`O=C(Cn1ccn2nc(-c3ccc(F)cc3)c(CO)c2c1=O)N1CCCc2ccccc21` gave NIH3T3 tox inconclusive, NPR1 antag -5.6%, HEK cytotox inconclusive and Luciferase inh inactive.
Screening O=C(Nc1ccc(Cl)cc1)N1CCCC(C(=O)N2CCCC(c3nc4ncccc4[nH]3)C2)C1 (stereo unspecified) returned NIH3T3 tox 22.4µM* and HEK cytotox inconclusive.
`COc1cccc(CC(=O)N2CCN(c3cc(-c4ccc(Cl)cc4)[nH]n3)CC2)c1` gave NIH3T3 tox inconclusive, NPR1 antag inconclusive, HEK cytotox inconclusive and Luciferase inh inactive.
`CN1C(=O)c2cccn2CC1CNC(=O)c1[nH]nc2c1COc1ccccc1-2` (stereo unspecified) gave NIH3T3 tox inconclusive, NPR1 antag -13.2%, HEK cytotox inconclusive and Luciferase inh inactive.
COc1cccc(-c2cccc(C(=O)N3CCN(C(=O)c4ccc(F)cc4)CC3)c2)c1 was read as NIH3T3 tox inconclusive and HEK cytotox 28.2µM*.
For COc1ccc(CC(=O)N2CCC(c3n[nH]c(=O)n3-c3ccc(C)cc3)CC2)cc1 the results were NIH3T3 tox 31.6µM*, NPR1 antag 0.0%, HEK cytotox -7.9% and Luciferase inh inactive.
`O=C(NCc1ccc(-c2cnc3c(Oc4ccccc4)nccn23)cc1)c1cccc(O)c1` gave NIH3T3 tox inconclusive, NPR1 antag inconclusive, HEK cytotox inconclusive and Luciferase inh inactive.
O=C(NCCn1ccn2nc(-c3ccc(F)cc3)cc2c1=O)c1cccc(Cl)c1 was read as NIH3T3 tox -26.5%, NPR1 antag inconclusive, HEK cytotox -43.1% and Luciferase inh inactive.
`CC(=O)NCCNC[C@@H]1C=C(C)[C@H](Cc2nnc(-c3ccc(C)cc3)o2)C[C@H]1C(C)C` gave NIH3T3 tox 39.8µM*, NPR1 antag -21.3%[70.6 µM], HEK cytotox 56.2µM* and Luciferase inh inactive.
COc1ccc(Cl)cc1-c1ccc2c(c1)C(=O)N1CCN(C(=O)c3ccc(N(C)C)cc3)C[C@@H]1C(=O)N2 was read as NIH3T3 tox inconclusive, NPR1 antag -9.0%, HEK cytotox inconclusive and Luciferase inh inactive.
Screening COc1ccc(-c2cc(C(=O)NC3CCNCC3)c3c(C)nn(-c4ccccc4)c3n2)cc1 returned NIH3T3 tox 7.08µM* and HEK cytotox 25.1µM*.
`Clc1ccc(C2Cn3nnc(-c4nc(-c5ccc6c(c5)OCO6)no4)c3CO2)cc1` (stereo unspecified) gave NIH3T3 tox 3.7%, NPR1 antag 4.1%, HEK cytotox 2.4% and Luciferase inh inactive.
Screening CCCC(=O)Nc1ccccc1-c1cccc(NC(C)=O)c1 returned NIH3T3 tox -0.7%, NPR1 antag 4.8%, HEK cytotox 2.1% and Luciferase inh inactive.
COc1ccccc1CC(=O)N1CCCc2ncc(C(=O)Nc3cccc(C(F)(F)F)c3)cc21 was read as NIH3T3 tox inconclusive, NPR1 antag -12.7%, HEK cytotox 50.1µM* and Luciferase inh inactive.
`COCC(=O)NCc1cc2n(n1)CCCN(Cc1cc3ccccc3s1)C2` gave NIH3T3 tox inconclusive, NPR1 antag 0.6%, HEK cytotox 20µM* and Luciferase inh inactive.
For COc1ccc(-c2cc(C[C@H]3CNCC[C@H]3CC(=O)Nc3nccs3)no2)cc1 the results were NIH3T3 tox 79.4µM*, NPR1 antag -0.9%[70.6 µM], HEK cytotox 100µM* and Luciferase inh inactive.
For O=C(NCc1cccs1)c1cc(-c2ccccc2)c2nncn2n1 the results were NIH3T3 tox -25.2% and HEK cytotox inconclusive.
Cc1ccc(OC2(C(=O)NCC3COc4ccccc4O3)CCNCC2)cc1 (stereo unspecified) was read as NIH3T3 tox 31.6µM*, NPR1 antag 3.7%, HEK cytotox 35.5µM* and Luciferase inh inactive.
`CC(C)NC(=O)NC1CCCN(Cc2ccc(-c3cncnc3)cc2)C1` (stereo unspecified) gave NIH3T3 tox -16.0%[138 µM] and HEK cytotox -13.6%[172 µM].
`COc1ccc(OCC2CC3(CCCCC3)CN2C(=O)Cc2cccc(F)c2)cc1` (stereo unspecified) gave NIH3T3 tox 39.8µM* and HEK cytotox 39.8µM*.
For COc1cccc(CN2CCC3(CC2)c2[nH]c4ccccc4c2CCN3C)c1 the results were NIH3T3 tox 22.4µM*, NPR1 antag 0.1%, HEK cytotox 25.1µM* and Luciferase inh inactive.
Screening O=C(NCCc1ccc(F)cc1)c1nc2cccnc2n(C2CC2)c1=O returned NIH3T3 tox -11.8% and HEK cytotox inactive.
Screening C#CCNC(=O)[C@@H]1CCCN1c1nccc(Nc2ccccc2OC)n1 returned NIH3T3 tox -5.4% and HEK cytotox -4.7%.
